Experimental data as given in PubChem BioAssay AID624330 (Southern Research Specialized Biocontainment Screening …, 2012).
Among all 340,000 compounds or so, about 2,100 (0.62%) were called active.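 Rule for the calls: active = first-screen hits whose inhibition reached a set limit at any dose in the follow-up dose series; inconclusive = inhibition above the set first-screen limit but never retested; inactive = the rest.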 Not all results are given here. Potency and affinity values are given separately.

Molecular target: Rac GTPase-activating protein 1 (Homo sapiens) (UniProt Q9H0H5)
Sequence (Q9H0H5 whole entry, looked up): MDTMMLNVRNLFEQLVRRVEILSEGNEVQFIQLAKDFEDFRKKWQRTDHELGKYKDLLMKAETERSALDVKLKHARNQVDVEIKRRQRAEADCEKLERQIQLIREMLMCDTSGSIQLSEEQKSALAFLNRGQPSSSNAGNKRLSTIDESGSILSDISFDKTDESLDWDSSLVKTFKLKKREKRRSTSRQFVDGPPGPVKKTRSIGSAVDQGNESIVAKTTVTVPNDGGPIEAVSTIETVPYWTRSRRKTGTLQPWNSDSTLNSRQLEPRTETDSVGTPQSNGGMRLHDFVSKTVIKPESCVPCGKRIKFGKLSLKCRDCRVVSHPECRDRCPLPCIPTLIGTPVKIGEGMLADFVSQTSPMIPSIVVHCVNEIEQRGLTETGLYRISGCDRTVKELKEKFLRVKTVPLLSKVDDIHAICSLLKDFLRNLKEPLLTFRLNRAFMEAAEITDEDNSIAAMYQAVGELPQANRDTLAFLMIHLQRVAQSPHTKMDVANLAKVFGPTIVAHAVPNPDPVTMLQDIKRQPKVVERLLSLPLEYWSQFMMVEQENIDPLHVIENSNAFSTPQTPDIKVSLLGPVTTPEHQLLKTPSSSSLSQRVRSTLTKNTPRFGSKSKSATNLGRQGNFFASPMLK
Test: blockers of MgcRacGAP-driven Rac1 GTP hydrolysis – biochemical, ADP Hunter fluorescence, primary and confirmatory, confirmation (AID 624330);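 note: fluorescence reports GDP produced by GAP-driven GTP hydrolysis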
Settings: MgcRacGAP-stimulated Rac1 GTP hydrolysis, at 30 µM, active compounds read high, GST-tagged Rac1 F28L mutant substrate

inhibition, inactive:
Cc1ccc(C(=O)COC(=O)c2cnccn2)cc1 -2.3%, O=C(C1CCCN(S(=O)(=O)c2ccc(Cl)cc2)C1)N(Cc1cccs1)C1CC1 (stereo not drawn) 6.33%, CCn1c(SCC(=O)Nc2cc(C)on2)nnc1-c1ccc(OC)cc1 -3.69%, OC(CNCc1cccs1)c1ccccc1 (stereo not drawn) 8.64%, COc1cccc(CN2CCN(S(=O)(=O)c3ccc(Cl)s3)CC2)c1 -1.96%, CCOc1ccc(/C=N/n2cc(-c3ccccc3)[nH]c2=S)cc1 7.02%, CCOC(=O)C1(C(=O)OCC)NC(=O)CC1CC(C)C (stereo not drawn) 0.34%, COc1ccc(NC(=S)NCCc2ccc(F)cc2)c(OC)c1 5.59%, Fc1ccccc1OCCCCN1CCCCC1 24.8%, Cc1ccccc1OCCCCCn1ccnc1 2.87%, Clc1ccccc1OCCCCn1ccnc1 -1.42%, CC1CN(CN2C(=O)c3ccccc3C2=O)CC(C)O1 (stereo not drawn) -0.88%, CC1CN(C(=O)CCCN2C(=O)c3ccccc3C2=O)CC(C)O1 (stereo not drawn) -0.39%, C/C=C/c1ccc(OCCCCN2CCC(C)CC2)c(OC)c1 17.4%, C/C=C/c1ccc(OCCCCOc2ccc(OC)cc2)c(OC)c1 8.38%, Fc1ccccc1OCCCCCN1CCCC1 10.2%, CCn1c2ccccc2c2cc(NC(=O)COC(=O)c3cc(S(N)(=O)=O)c(Cl)cc3Cl)ccc21 11.3%, O=C(Nc1nnc(C2CC2)s1)C1Cc2ccccc2CN1C(=O)c1ccco1 (stereo not drawn) 6.66%, c1cn(CCCNc2ncnc3nc[nH]c23)cn1 8.22%, CCCNC(=O)CNC(=S)N(Cc1ccccc1F)C1CCCCC1 8.76%, CCCN(CC(=O)Nc1ccc(F)c(F)c1F)C(=O)Cn1c(=O)cnc2ccccc21 5.6%, O=C(OCC(=O)N1CCc2ccccc2C1)c1c(F)cccc1Cl 4.76%, O=C1CN(C(=O)COC(=O)c2ccc(N3CCCCCC3)c([N+](=O)[O-])c2)c2ccccc2N1 13.5%, COc1ccc(NC(=O)CN(C)C(=O)Cn2c(=O)oc3ccccc32)cc1 3.28%, CCOc1cc(/C=C2\CCn3c2nc2cc(Cl)ccc2c3=O)ccc1O 15.1%, CCOc1cc(/C=C2/C(=O)ON=C2C)ccc1O 21.6%, CCN1C/C(=C/c2ccc(OC)c(O)c2)C(=O)/C(=C/c2ccc(OC)c(O)c2)C1 8.1%, COc1ccc(/C=C2\CC/C(=C\c3ccc(OC)c(OC)c3)C2=O)cc1OC 4.49%, CCOc1cc(/C=C2\CCCC(C(=O)C(F)(F)F)=C2O)ccc1O 25.9%, COc1ccc(/C=C2\CN(Cc3ccccc3)C/C(=C\c3ccc(OC)c(O)c3)C2=O)cc1O 7.6%, COc1cc(/C=C2/C(=O)CNC2=O)ccc1O 28.6%, COc1cc(/C=C2/CC/C(=C/c3ccc(O)c(OC)c3)C2=O)ccc1O 22%, O=C(CSc1nnc(NC(=O)c2ccccc2F)s1)NC1CC1 2.69%, NNC(=O)c1ncoc1-c1ccc(Cl)cc1 5.93%, C=CCN1CC2CC3(COc4cc(C)cc(C)c4)C=CC2(O3)C1=O (stereo not drawn) 14.1%, Cc1ccc(C(=O)OCC(=O)Nc2ccc(F)c(Cl)c2)o1 5.92%, COc1ccc(CNC(=O)C[C@H]2C[C@H](C(=O)N3CCOCC3)[C@@]3(C)c4[nH]c5cc(-c6ccco6)ccc5c4CCN3C2=O)cc1OC 15.1%, O=C(C=Cc1ccccn1)c1ccccc1 3.53%, CCO[C@@H]1OC(C(=O)N2CCOCC2)=C[C@H](c2ccc(Br)cc2)[C@H]1CCCO 9.4%, CC(C)CCNC(=O)C(c1ccncc1)N(C(=O)Cn1nnc(-c2ccc(F)cc2)n1)c1ccccc1F (stereo not drawn) 2.28%, CSc1ccccc1NC(=O)CSc1n[nH]c(C)c1[N+](=O)[O-] 8.49%, Nc1nonc1-n1nnc(C(=O)N/N=C/c2ccc(OCc3ccccc3F)cc2)c1CN1CCCCC1 -2.32%, CN1C(=O)/C(=C/c2ccc(O)c([N+](=O)[O-])c2)N(C)C1=S 12.6%, COc1cc(/C=C2/C(=O)N(C)C(=S)N2C)ccc1OCc1cccc(F)c1 8.12%, CCc1cc(=O)oc2c(C)c(OCC(=O)NCCCn3ccnc3)ccc12 5.6%, O=C(C[C@@H]1C[C@@H]2c3cc(NS(=O)(=O)c4ccc(F)cc4)ccc3O[C@@H]2[C@@H](CO)O1)NC1CCCCC1 7.42%, O=C(NCc1cccs1)c1nc2ncccn2n1 10.9%, CSc1cccc(NC(=S)N(CCC(C)C)C2CCN(C(C)C)CC2)c1 1.15%, CC(=O)c1ccc(Nc2ccc(-c3ccccc3C)nn2)cc1 2.32%, COc1ccccc1-c1ccc(Nc2ccc(C(=O)N3CCOCC3)cc2)nn1 2.87%, O=C(NCc1ccncc1)C(=O)N/N=C/c1cccnc1 -4.63%, O=P(Cc1ccccc1O)(c1ccccc1)c1ccccc1 3.4%, Cc1ccc(O)c(CN(C)Cc2cc(C)ccc2O)c1 -9.02%, COc1ccc(S(=O)(=O)NC(C)C(=O)Nc2cccc(C(C)=O)c2)cc1 (stereo not drawn) 8.82%, CCN(CC)CCn1c2ccccc2c2nc3ccccc3nc21 11.3%, CCc1cc2c(=O)c(-c3nc4ccccc4n3C)c(C)oc2c(CN(CC)CC)c1O 8.27%, O=C(c1cccnc1)N1CCN(S(=O)(=O)c2ccc(S(=O)(=O)N3CCCC3)cc2)CC1 2.14%, CCc1ccc(N(CC(=O)Nc2ccc(OC)cc2OC)S(C)(=O)=O)cc1 6.83%, Cc1cc(N2C(=O)C3C4CCC(C4)C3C2=O)no1 (stereo not drawn) -3.98%, O=C(CCCc1cccs1)N1CCN(S(=O)(=O)c2ccccc2Br)CC1 8.03%, CC(=O)NC(NC(=S)Nc1ccc(N=Nc2ccccc2)cc1)C(Cl)(Cl)Cl (stereo not drawn) 7.33%, COC(=O)c1ccc(OC(=O)C2CC(=O)N(c3cccc(C)c3)C2)cc1 (stereo not drawn) -2.41%, COC(=O)C1CC(=O)N(c2ccc(C)cc2)C1 (stereo not drawn) 1.9%, COc1ccc(N2CC(C(=O)OCC(=O)c3ccc(C)cc3)CC2=O)cc1 (stereo not drawn) -1.09%, COc1cccc(N2CC(NC(=O)c3ccc4ccccc4c3)CC2=O)c1 (stereo not drawn) 6.5%, O=C(COC(=O)c1ccccc1Cl)NCc1ccco1 6.58%, CC(C)=CCN1CCN(CCCn2cccn2)CC1CCO (stereo not drawn) 0.56%, CC(=O)Nc1ccc(S(=O)(=O)Nc2nccc(/C=C/c3ccc(Cl)cc3)n2)cc1 -0.65%, COCC1CCN(C(=O)c2cc(COc3ccc(OC)cc3Cl)on2)C1 (stereo not drawn) 10.9%, COC(=O)C1(Cc2ccc(O)cc2)OC(=O)C(O)=C1c1ccc(O)cc1 (stereo not drawn) 16.3%, CC(=O)Nc1ccc(S(=O)(=O)c2ccc(C)cc2)cc1 10.7%, Cc1ccc(S(=O)(=O)c2ccc(C)cc2)cc1 5.53%, COc1cc(C(=O)NCCC(=O)N2CCC3(CC2)NCCc2[nH]cnc23)cc(OC)c1OC 1.24%, CCC1CCCCN1C(=S)NC(=O)c1ccc(F)c(S(=O)(=O)N2CCOCC2)c1 (stereo not drawn) 0.38%, O=C(Cc1cscn1)c1ccc(O)cc1O 0.47%, Cc1nc(C/C(=N\Nc2ccccc2)c2ccc(O)cc2O)cs1 10.9%, Cc1nc(CC(=O)c2ccc(O)cc2O)cs1 -0.73%, Oc1ccc(/C(Cc2ccccn2)=N\Nc2ccccc2)c(O)c1 13.1%, C#CCOCCOCCOCCNc1nc(N2CCN(C(=O)CCCCCCCCCCNC(=O)[C@@H](CCC(=O)O)n3cc(CCCCCN)nn3)CC2)nc(N2CCN(C(=O)CCCCCCCCCCNC(=O)[C@@H](CCC(=O)O)n3cc(CCCCCN)nn3)CC2)n1 0.63%, CCn1c(C)nc2c(C)[n+](CC(=O)c3ccc(Br)cc3)ccc21 8.56%, CSc1nnc2ccc(-c3ccccn3)nn12 -3.72%, COc1ccc(NC2CCCN(C(=O)c3cccc(C)n3)C2)cc1OC (stereo not drawn) 26.1%, Oc1cccc(/C=N/Nc2ncnc3c2ncn3Cc2ccccc2)c1 15.2%, COc1cccc(/C=N/Nc2ncnc3c2ncn3Cc2ccccc2)c1O 7.53%, COc1cccc(C2C(C(=O)c3cccs3)=C(O)C(=O)N2CCN2CCOCC2)c1OC (stereo not drawn) 10.9%, Cc1cn([C@H]2C[C@H](O)[C@@H](CNCc3ccccc3)O2)c(=O)[nH]c1=O 7%, O=c1ccn([C@@H]2O[C@H](CNCC3=Cc4cc(O)ccc4OC3)[C@@H](O)[C@H]2O)c(=O)[nH]1 20%, COC(=O)c1ccc(CNC(=O)C2CCC(=O)N(CCc3ccccc3)C2)cc1 (stereo not drawn) 6.06%, Cn1c(=O)c([N+](=O)[O-])c(NCc2ccccc2Cl)c2ccccc21 8.45%, O=c1/c(=C\c2ccc(F)cc2)sc2n1CCCN=2 -5.16%, O=c1/c(=C\c2ccc3c(c2)OCO3)sc2n1CCCN=2 8.3%, CN(C)c1ccc(/C=c2\sc3n(c2=O)CCCN=3)cc1 9.18%, O=c1/c(=C/c2ccc([N+](=O)[O-])cc2)sc2n1CCCN=2 9.61%
